Several values for one entry are separate records, joined by “and”; a condition that tells them apart may be missing. Equal values may be shown once. Results filed as inconclusive are left out. Activity calls are given as the source filed them. Unless noted, the call rests on the fitted dose curve; in most records, active means well fitted curve in the direction sought with a large enough effect; inconclusive means small, poorly fitted or top-dose-only effect, or another doubt; inactive means no such curve, though single readings can be large; an effect the other way counts as inactive or inconclusive. Non-standard residues stand in square brackets, D forms with d. Residues, ends and D or L forms follow the SMILES beside them. *: point of attachment. Sta = CC(C)C[C@H](N)[C@@H](O)CC(=O)O; Isovaleryl = CC(C)CC(=O)*
What was measured:
[1] = test system: Tov112D; test: Primary qHTS to identify gynecologic anti-cancer compounds using libraries of approved drugs and bioactive compounds (AID 1345084); conditions: Gynecologic cancer cell panel viability, ATPlite luminescence, 48 h; series mostly up to 57.5 µM; further: nearly all actives have a fitted effect of over 55% in size; further: potency means the concentration at half of the fitted maximal effect; on activity change, negative = cytotoxicity: on the % scale 0 is the no-effect control and ±100 the full control effect
Outline: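 Luminescence from the ATPlite ATP-monitoring reagent indicates viable cell number; lower signal means cytotoxicity. Cells received compound 16 h after seeding and were exposed for 48 h across five concentrations.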

[2] = Drug repurposing screens with cells derived from glioblastoma tumor samples (AID 1345199); conditions: GBM patient neurospheres viability, ATP luminescence, 48 h; further: nearly all actives have a fitted effect of over 40% in size; further: potency means the concentration at half of the fitted maximal effect; on activity, negative = cell killing: on the % scale 0 is the no-effect control and ±100 the full control effect
Outline: (§1)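 Four patient lines of CD133+ GBM neurospheres were screened at several concentrations; hits were retested in those lines plus three slower-growing GBM lines, using 48-hour treatment and ATP-based viability.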

[3] = test system: astro; test: as above; conditions: viability, ATP luminescence, 48 h; series mostly up to 45.9 µM
Outline: as §1

[4] = biological target: Nuclear receptor subfamily 1 group I member 2 (Rattus norvegicus) (UniProt Q9R1A7); test: qHTS assay for small molecule activators of the rat pregnane X receptor (rPXR) signaling pathway (AID 651751; call rule not given here; further: 0% is about no effect); conditions: rPXR reporter cells, luciferase (One-Glo), 24 h
Sequence of Nuclear receptor subfamily 1 group I member 2 (Rattus norvegicus) (Q9R1A7 whole entry, looked up): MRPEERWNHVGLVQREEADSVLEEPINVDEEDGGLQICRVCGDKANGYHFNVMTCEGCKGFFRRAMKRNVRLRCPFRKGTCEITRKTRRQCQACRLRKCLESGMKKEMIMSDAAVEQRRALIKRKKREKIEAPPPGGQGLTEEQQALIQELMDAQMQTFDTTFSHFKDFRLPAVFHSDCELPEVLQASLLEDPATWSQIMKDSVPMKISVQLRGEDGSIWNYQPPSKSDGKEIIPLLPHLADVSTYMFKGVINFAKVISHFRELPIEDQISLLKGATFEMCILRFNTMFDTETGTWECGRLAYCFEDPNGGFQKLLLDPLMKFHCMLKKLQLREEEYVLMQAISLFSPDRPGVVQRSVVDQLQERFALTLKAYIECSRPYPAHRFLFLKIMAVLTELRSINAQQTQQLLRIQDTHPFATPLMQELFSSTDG

[5] = qHTS assay for small molecule activators of the human pregnane X receptor (PXR) signaling pathway (AID 720659; call rule not given here; further: 0% is about no effect); conditions: DPX-2 HepG2 CYP3A4-luciferase, 24 h; series mostly up to 92.3 µM
[6] = qHTS assay to identify inhibitors of the type 1 interferon - major histocompatibility complex class I in skeletal muscle: Counter screen cell viability and HiBit confirmation (AID 1347412); conditions: iHSKM muscle cells + IFN-b, HiBiT or CellTiter-Glo, 24 h; Viability; further: potency means the concentration at half of the fitted maximal effect; nearly all actives have a fitted effect of over 60% in size
Outline: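 Luminescence read-out: Nano-Glo HiBiT lytic signal from C-terminally HiBiT-tagged HLA-B in CRISPR-edited human myoblasts, plus CellTiter Glo ATP as viability counter screen. IFN-beta 4.0 ng/ml; 24 hrs treatment at 37 C, 5% CO2.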

[7] = at 45.9 µM (top of the series), tumour line B
[8] = at 45.9 µM (top of the series), tumour line D
[9] = at 46 µM (top of the series), tumour line A
[10] = at 46.1 µM (top of the series), tumour line C
[11] = at 20 µM (top of the series), tumour line C
[12] = at 21.2 µM (top of the series), tumour line B
[13] = at 21.2 µM (top of the series), tumour line D

CCC[C@@H]1C[C@@H](C(=O)N[C@@H]([C@H]2O[C@H](SC)[C@H](O)[C@@H](O)[C@H]2O)[C@@H](C)O)N(C)C1
inactive: Potency [1] | activity, negative = cell killing [2, 7] -4.01% | activity, negative = cell killing [2, 8] 5.06% | activity, negative = cell killing [2, 9] -2.05% | activity, negative = cell killing [2, 10] 3.06% | Potency [3]

CCN(CCO)CCCC(C)Nc1ccnc2cc(Cl)ccc12 (stereo not drawn)
active: Potency ([2]; tumour line A) 11.2 µM
inactive: activity change, negative = cytotoxicity [1] 10.4% [at 6.55 µM] and 2.64% [at 6.55 µM] | activity, negative = cell killing [2, 7] -10.8% | activity, negative = cell killing [2, 8] -19.9% | activity, negative = cell killing [2, 10] 3.19% | Potency [3]

CC(C)CC(=O)N[C@H](C(=O)N[C@H](C(=O)N[C@@H](CC(C)C)[C@@H](O)CC(=O)N[C@@H](C)C(=O)N[C@@H](CC(C)C)[C@@H](O)CC(=O)O)C(C)C)C(C)C (Isovaleryl-VV[Sta]A[Sta]-OH)
inactive: Potency [1] | activity, negative = cell killing [2, 7] -11.5% | activity, negative = cell killing [2, 8] -9.71% | activity, negative = cell killing [2, 9] -22.1% | activity, negative = cell killing [2, 10] -23.6% | Potency [3]

O=C1CCc2ccc(OCCCCN3CCN(c4cccc(Cl)c4Cl)CC3)cc2N1
inactive: Potency [1] | activity, negative = cell killing [2, 10] -16.8%
active: Potency ([2]; tumour line A) 3.98 µM | Potency ([2]; tumour line B) 22.4 µM | Potency [3] 31.6 µM

Cc1cc(=O)oc2cc(O)ccc12
inactive: Potency [1] | activity, negative = cell killing [2, 11] -8.91% | activity, negative = cell killing [2, 12] -9.65% | activity, negative = cell killing [2, 13] -8.02% | Potency [3]

COc1cc(OC)c(C(=O)CCCN2CCCC2)c(OC)c1
inactive: Potency [1] | activity, negative = cell killing [2, 11] 0.201% | activity, negative = cell killing [2, 12] -11.8% | activity, negative = cell killing [2, 13] -17.1% | activity, negative = cell killing ([2]; at 21.3 µM (top of the series), tumour line A) -24.2% | Potency [3]

CC(=O)NC[C@H]1CN(c2ccc(N3CCOCC3)c(F)c2)C(=O)O1
inactive: Potency [1] | activity, negative = cell killing [2, 7] -14.6% | activity, negative = cell killing [2, 8] -26.2% | activity, negative = cell killing [2, 10] 15.8% | Potency [3]

CN(C)C(=O)COC(=O)Cc1ccc(OC(=O)c2ccc(N=C(N)N)cc2)cc1
inactive: Potency [1] | activity, negative = cell killing [2, 7] -12.3% | activity, negative = cell killing [2, 8] 2.44% | activity, negative = cell killing [2, 10] -19.5% | Potency [3]

O=C(O)c1cn(-c2ccc(F)cc2)c2cc(N3CCNCC3)c(F)cc2c1=O
inactive: Potency [1] | activity, negative = cell killing [2, 7] -14.1% | activity, negative = cell killing [2, 8] -2.04% | activity, negative = cell killing [2, 10] 0.795% | Potency [3]

COC(=O)C1=C(C)NC(C)=C(C(=O)OC(C)C)C1c1cccc2nonc12 (stereo not drawn)
inactive: Potency [1] | activity, negative = cell killing [2, 11] -16.7% | activity, negative = cell killing [2, 12] -11.5% | activity, negative = cell killing [2, 13] -1.17% | Potency [3]

O=C(NC(Cc1cc(=O)[nH]c2ccccc12)C(=O)O)c1ccc(Cl)cc1 (stereo not drawn)
inactive: Potency [1] | activity, negative = cell killing [2, 7] -5.33% | activity, negative = cell killing [2, 8] 4.89% | activity, negative = cell killing [2, 9] -9.81% | activity, negative = cell killing [2, 10] -15.5% | Potency [3]

CNC[C@H](O)c1ccc(O)c(O)c1
inactive: Potency [1] | activity, negative = cell killing [2, 7] -6.05% | activity, negative = cell killing [2, 8] -9.08% | activity, negative = cell killing [2, 9] -12.1% | activity, negative = cell killing [2, 10] -9.48% | Potency [3] | max response [4] 0.58% | outcome [5]

COc1cc2nc(N3CCN(C(=O)C4CCCO4)CC3)nc(N)c2cc1OC (stereo not drawn)
inactive: Potency [1] | activity, negative = cell killing [2, 7] -11.4% | activity, negative = cell killing [2, 8] -6.51% | activity, negative = cell killing [2, 10] -17.4% | Potency [3]

c1cnc2cc3c(cc2n1)C1CNCC3C1
inactive: Potency [1] | activity, negative = cell killing ([2]; at 99.2 µM (top of the series), tumour line C) 7.09% | activity, negative = cell killing ([2]; at 108 µM (top of the series), tumour line A) -15.8% | activity, negative = cell killing ([2]; at 108 µM (top of the series), tumour line B) -8.07% | activity, negative = cell killing ([2]; at 108 µM (top of the series), tumour line D) -25.1% | Potency [3]

COc1c2occc2cc2ccc(=O)oc12
inactive: Potency [1] | activity, negative = cell killing [2, 7] -22.6% | activity, negative = cell killing [2, 8] -10.6% | activity, negative = cell killing [2, 10] -21.4% | Potency [3] | max response [4] 0.0225% and 5.31%

CCC1=C(C)CN(C(=O)NCCc2ccc(S(=O)(=O)NC(=O)NC3CCC(C)CC3)cc2)C1=O (stereo not drawn)
inactive: Potency [1] | Potency [3]

O=C(c1ccccc1)c1ccc2n1CCC2C(=O)O (stereo not drawn)
inactive: Potency [1] | Potency [3]

O=C(NCCO[N+](=O)[O-])c1cccnc1
inactive: Potency [1] | activity, negative = cell killing [2, 7] -0.47% | activity, negative = cell killing [2, 8] -18.1% | activity, negative = cell killing [2, 10] -10.1% | Potency [3]

NC(=O)Cc1cccc(C(=O)c2ccccc2)c1N
inactive: Potency [1] | Potency [3]

Cc1ccc(S(=O)(=O)NC(=O)NN2CC3CCCC3C2)cc1 (stereo not drawn)
inactive: Potency [1] | activity, negative = cell killing [2, 11] -7.38% | activity, negative = cell killing [2, 12] -4.46% | activity, negative = cell killing [2, 13] -18.4% | Potency [3]

COc1cc(C(C)=O)ccc1OCCCN1CCC(c2noc3cc(F)ccc23)CC1
inactive: Potency [1] | Potency [3]

Cc1cc(=O)c2c(O)c3c(O)cc(=O)c4c3c3c(cc(O)c1c23)C(C)(C)C=4O
active: Potency [1] 2.24 µM | Potency [3] 2.51 µM

Cc1nccn1CC1CCc2c(c3ccccc3n2C)C1=O (stereo not drawn)
inactive: Potency [1] | Potency [3]

O=C(O)c1cccc(-c2noc(-c3ccccc3F)n2)c1
active: Potency [1] 7.94 µM and 10 µM | Potency [3] 2.51 µM

CN(C)c1ccc2nc3ccc(=[N+](C)C)cc-3sc2c1
active: Potency [1] 6.31 µM | Potency [3] 5.01 µM | Potency [6] 15.7 µM
inactive: outcome [5]
